# An excerpt weighted towards active compounds, which were near 1.7% of everything screened.
# NOD2 RIPK2 PPI = blocks binding of human NOD2 to RIPK2; CHO BLA complementation NOD2-RIPK2, CCF4 ratio; inhibition, % at 4.98 µM; 360,000 compounds, 0.38% hits; AID 624267; in the data active = inhibition above about 21%
# TLR9-MyD88 block = TLR9-MyD88 interaction inhibition; CHO BLA complementation TLR9-MyD88, CCF4 FRET ratio; 340,000 compounds, 0.21% hits; Q9NR96+Q99836; AID 504734; inhibition, % at 4.98 µM;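 active = inhibition above the mean over all tested compounds plus 3 SD, cut at about 21% in these data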
# Myeloid diff 2 = myeloid differentiation induction. 360,000 compounds, 1% hits. ER-HoxA9 myeloid progenitors, lysozyme-GFP differentiation, flow cytometry. calls only at 10 µM;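 active = normalized GFP-positive differentiation at or above the plate's own cutoff, the solvent-only control mean plus 3 SD; inconclusive = no clear call, values can overlap the other calls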;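 note: cells exposed to compound for four days before flow analysis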
# TLR4-MyD88 BLA = inhibitors of human TLR4-MyD88 binding; AID 861; HeLa CL3-4 TLR4/MyD88 BLA complementation, FRET ratio; inhibition, % at 8.4 µM; 200,000 compounds, 0.18% hits; O00206+Q99836; in the data active = inhibition above about 25%
# Target sequence (O00206 whole entry, looked up): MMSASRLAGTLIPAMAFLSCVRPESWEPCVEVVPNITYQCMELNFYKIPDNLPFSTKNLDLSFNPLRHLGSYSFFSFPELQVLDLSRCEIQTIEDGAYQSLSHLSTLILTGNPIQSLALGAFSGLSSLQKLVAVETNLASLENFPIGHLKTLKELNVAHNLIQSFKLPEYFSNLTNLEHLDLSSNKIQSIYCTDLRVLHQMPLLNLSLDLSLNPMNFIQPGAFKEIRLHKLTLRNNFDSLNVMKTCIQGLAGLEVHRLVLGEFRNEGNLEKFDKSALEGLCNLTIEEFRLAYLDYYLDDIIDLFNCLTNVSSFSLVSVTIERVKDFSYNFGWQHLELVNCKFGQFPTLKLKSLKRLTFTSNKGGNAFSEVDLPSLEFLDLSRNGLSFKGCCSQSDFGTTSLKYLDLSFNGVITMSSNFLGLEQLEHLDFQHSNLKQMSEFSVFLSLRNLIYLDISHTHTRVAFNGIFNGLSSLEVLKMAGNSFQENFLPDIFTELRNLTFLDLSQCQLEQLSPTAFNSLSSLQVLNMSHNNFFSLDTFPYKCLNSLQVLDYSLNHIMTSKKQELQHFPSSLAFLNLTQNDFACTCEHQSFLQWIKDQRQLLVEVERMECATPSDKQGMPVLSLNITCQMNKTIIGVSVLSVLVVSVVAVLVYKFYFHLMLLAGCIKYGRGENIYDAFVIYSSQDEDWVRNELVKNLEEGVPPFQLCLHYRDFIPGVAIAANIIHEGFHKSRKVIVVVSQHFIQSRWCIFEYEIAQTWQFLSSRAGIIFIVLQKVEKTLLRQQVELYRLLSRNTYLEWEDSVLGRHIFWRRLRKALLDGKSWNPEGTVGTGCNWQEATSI
# Target sequence (Q99836 whole entry, looked up): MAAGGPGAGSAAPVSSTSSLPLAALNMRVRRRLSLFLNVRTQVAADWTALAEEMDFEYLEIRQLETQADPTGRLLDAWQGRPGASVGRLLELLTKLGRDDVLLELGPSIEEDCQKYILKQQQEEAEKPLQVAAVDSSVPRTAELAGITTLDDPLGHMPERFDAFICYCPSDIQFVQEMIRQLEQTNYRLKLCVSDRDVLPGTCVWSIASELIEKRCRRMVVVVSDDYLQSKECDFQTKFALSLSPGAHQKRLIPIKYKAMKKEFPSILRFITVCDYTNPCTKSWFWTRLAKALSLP
# ABCB6 inh 2 = human ABCB6 transporter inhibition; Q9NP58; K562-ABCB6 porphyrin accumulation, flow cytometry, 1 h; active compounds read low; fluorescence ratio to DMSO, % at 10 µM; 360,000 compounds, 0.19% hits;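 active = fluorescence ratio to DMSO below 75%, the collection mean minus 3 SD; inconclusive = too few cells collected in the well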;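 note: signal is porphyrin accumulated inside mitochondria; lower ratio means ABCB6 inhibition with less porphyrin fluorescence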
# NOD2 RIPK2 conf = confirmation of human NOD2-RIPK2 interaction inhibitors | shares compounds with NOD2 RIPK2 PPI | CHO cells, NOD2-RIPK2 BLA complementation, CCF4 FRET | AID 624370 | inhibition, % at 4.98 µM | 1,200 compounds, 70% hits;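 active = mean inhibition across replicates above a set limit taken from the earlier primary screen, cut at about 21% in these data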
# NOD2 BLA counter = NOD2-RIPK2 counterscreen BLA reporter activity | shares compounds with NOD2 RIPK2 PPI | CHO BLA reporter, CCF4 FRET ratio | inhibition, % at 4.98 µM | 1,200 compounds, 57% hits | AID 624371;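 active = mean inhibition above the low-control mean inhibition plus three low-control SD, cut at about 11% in these data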
# A number is an active result; . = inactive; ? = inconclusive; / = no result shown.
SMILES,NOD2 RIPK2 PPI,TLR9-MyD88 block,Myeloid diff 2,TLR4-MyD88 BLA,ABCB6 inh 2,NOD2 RIPK2 conf,NOD2 BLA counter
O=C(NCc1ccccc1)C(c1ccc(C(F)(F)F)cc1)n1c(=O)c(-c2ccccc2)nc2ccccc21 (centres undefined),.,/,.,/,/,/,/
N#CC1=C(N)Oc2cc(O)c(Cl)cc2C1c1cccnc1 (centres undefined),30.8,.,.,/,.,.,.
COc1ccc(-c2nnc(SCc3ccccc3F)o2)cc1OC,.,.,.,.,.,/,/
C=CS(=O)(=O)c1ccc(Oc2ccc(S(=O)(=O)C=C)cc2)cc1,35.8,.,.,.,.,50.7,16.5
Cc1cc(N2CCN(C)CC2)ccc1NC(=O)c1c2c(nc3ccccc13)CCN(Cc1ccccc1)C2,34.1,.,?,.,.,46.6,.
CCC(Sc1nc2ccncc2[nH]1)C(=O)Nc1ccc(C)c(Cl)c1 (centres undefined),.,.,.,/,.,/,/
Cc1c2cnn(CC(=O)Nc3c(F)c(F)cc(F)c3F)c(=O)c2c(C)n1Cc1ccccc1F,23.7,.,.,.,.,.,.
COc1ccccc1C(=O)Nc1nc2cc3c(cc2s1)OCO3,.,.,.,/,.,/,/
CCOC(=O)c1c(C)[nH]c(C(=O)OCC(=O)N(CC(C)C)C2CCS(=O)(=O)C2)c1C (centres undefined),.,.,.,/,.,/,/
CCOC(=O)Nc1ccc2c(c1)N(C(=O)CCN(CC)CC)c1ccccc1S2=O (centres undefined),31.4,.,.,/,.,.,.
CC1(C)CC(NCc2ccccc2)=CC(=S)N1,.,/,.,/,.,/,/
Cc1cnc(C(=O)OCC(=O)c2ccccc2)cn1,.,.,.,/,.,/,/
Cc1cc2nc3c(=O)n(CCc4ccccc4)c(=O)[nH]c3nc2cc1N,.,.,.,/,.,/,/
O=C(NCCCn1ccnc1)c1cc2cc([N+](=O)[O-])ccc2oc1=O,.,.,.,.,.,/,/
Cc1ccc(NC(=O)CN(C)C(=O)Cc2ccc(Cl)c(Cl)c2)cc1,.,.,.,/,.,/,/
COc1ccc(CCN2C(=O)C=CC2=O)cc1OC,43,.,/,/,.,51,12
CC(O)c1nc2ccc(C(=O)O)cc2[nH]1 (centres undefined),.,.,.,/,.,/,/
CCOC(=O)CCNC(=O)N1CCCC(C(=O)c2cc(C)c(OC)c(C)c2)C1 (centres undefined),.,.,.,/,.,/,/
COc1ccc(C(=O)NC(=S)Nc2ccc3c4c(cccc24)CC3)cc1OC,.,.,.,.,.,/,/
Cc1ccc(NC(=O)CN(C)C(=O)c2cccc(Br)c2)cc1,.,.,.,/,.,/,/
CCc1sc(N2C(=O)C3C4CCC(C4=C(C)C)C3C2=O)nc1-c1ccccc1 (centres undefined),71,.,.,.,.,.,.
O=C(NCc1ccccc1)C(c1ccccc1F)n1c(=O)c(-c2cc3ccccc3[nH]2)nc2ccccc21 (centres undefined),53.2,/,.,/,/,48.1,69.7
O=C(/C=C/c1c[nH]c2ccccc12)c1ccccc1,30.5,.,.,.,.,29.9,34.9
O=C(c1ccc(Br)cc1)c1cc(-c2ccccn2)c(N2CCOCC2)s1,.,.,.,.,.,/,/
CCOC(=O)CN1C(=O)CC(c2ccc([N+](=O)[O-])cc2)C1=O (centres undefined),.,.,.,/,.,/,/
SMILES,NOD2 RIPK2 PPI,TLR9-MyD88 block,Myeloid diff 2,TLR4-MyD88 BLA,ABCB6 inh 2,NOD2 RIPK2 conf,NOD2 BLA counter
NS(=O)(=O)c1ccc(N2N=C(c3ccccc3)CC2c2ccccc2Br)cc1 (centres undefined),.,.,.,/,.,/,/
CC(C)(C)NC(=O)C(C1CC1)n1c(=O)c(-c2cc3ccccc3[nH]2)nc2ccccc21 (centres undefined),41.8,/,.,/,/,39.3,61.5
O=[N+]([O-])c1cccc(-c2nc3ccccc3s/c2=N/O)c1,.,.,.,/,.,/,/
COc1ccc(NC(=O)C(c2ccccc2F)n2c(=O)c(-c3cc4ccccc4[nH]3)nc3ccccc32)cc1 (centres undefined),50,/,.,/,/,47,69
Cc1cccnc1NC(=O)CCc1c[nH]c2ccccc12,.,.,/,/,.,/,/
Cn1c(N)c(C(=O)COC(=O)CNC(=O)c2ccccc2Cl)c(=O)n(C)c1=O,.,.,.,/,.,/,/
O=C(OCc1ccccc1)N1CCC2CC1c1c(Cl)cccc12 (centres undefined),.,.,.,/,.,/,/
COc1ccc(C(C(=O)NCc2ccccc2)n2c(=O)c(-c3cc4ccccc4[nH]3)nc3ccccc32)cc1 (centres undefined),43.5,/,.,/,/,39.9,63.8
COc1ccc(/C=N/NC(=O)c2ccc(NC(C)=O)cc2)cc1COc1ccc(F)cc1F,24.9,30.2,.,/,.,.,.
N#CCOC(=O)c1cc(S(=O)(=O)N2CCCCC2)ccc1N1CCOCC1,.,.,.,/,.,/,/
N#Cc1ccccc1Cn1cc(/C=C/[N+](=O)[O-])c2ccccc21,41.6,.,.,.,.,69.8,.
O=C(Nc1ccc2c(c1)OCCO2)C(c1ccccc1)n1c(=O)c(-c2cc3ccccc3[nH]2)nc2ccccc21 (centres undefined),48,/,.,/,/,41,64
O=C(CCCN1C(=O)/C(=C\c2cccs2)SC1=S)Nc1cccc(C(=O)O)c1,23.6,.,.,.,.,.,.
COc1ccc(NC(=O)CCNS(=O)(=O)c2ccc(C)c(C)c2)cc1OC,.,.,.,/,.,/,/
CCN(CC)c1ccc(C(=C2C=CC(=[N+](CC)CC)C=C2)c2ccc(N(CC)CC)cc2)cc1,41,.,/,/,.,49,.
COc1ccc(-n2sc3ccccc3c2=O)cc1,26,.,.,/,.,44,.
COc1ccc2c(c1)sc1nc(-c3ccccc3)cn12,40,.,?,.,.,.,.
Cc1ccc(-c2nnn(CC(=O)Nc3ccccc3N3CCOCC3)n2)cc1,21,.,.,.,.,.,.
CCn1c(/C=C/N(C(C)=O)c2ccccc2)[n+](CC)c2ccc(Cl)cc21,.,.,.,.,.,/,/
CCCc1nnc(NC(=O)c2cc3ccccc3oc2=O)s1,.,.,.,.,.,/,/
CCCN1C(=O)S/C(=C\c2ccc(N3CCOCC3)o2)C1=O,24.9,.,/,.,.,.,.
CC(NC(=O)CN(c1cccc(C(F)(F)F)c1)S(=O)(=O)c1ccc(Cl)c([N+](=O)[O-])c1)c1ccccc1 (centres undefined),39.4,.,?,.,.,34.7,.
C=C[C@@H]1c2ccccc2N(S(=O)(=O)c2ccc(C)cc2)[C@H](c2ccc(OC(C)=O)cc2)C1(C#N)C#N,.,.,.,/,.,/,/
CCCCNS(=O)(=O)c1cccc(NC(=O)[C@@H]2O[C@H](CO)[C@@H](O)[C@H]2O)c1,.,/,.,/,.,/,/
CCOC(=O)/C=C/S(=O)(=O)c1ccc(NC(C)=O)cc1,22.0,22.7,?,.,.,54.2,21.4
CN(C)c1ccc(C=Cc2ccnc3ccccc23)cc1N,33,/,.,/,.,32,33
CN1Cc2c(N3CCOCC3)nc3sc(C(=O)c4ccc(Br)cc4)c(N)c3c2CC1(C)C,24,/,.,/,.,29,30

# Bioassay records (PubChem BioAssay)
